Results taken from PubChem BioAssay (NCI).
Compounds without any hit were thinned out: in the full panel of roughly 83,000, 20% have a hit.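 Negative percent growth values reflect cell death: -40 means 40% of the cells present at the start died, and -100 means all died.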 A number with no mark means an inactive call. Calls of active or inactive are those of the source.

The molecules below were run on LOX IMVI melanoma (assay: NCI-60 one-dose screen, 48 h (100 = growth as untreated, 0 = no growth, -100 = all killed)). Conditions: 10 µM.
Experimental: Growth inhibition of the LOX IMVI human tumor cell line is measured as a screen for anti-cancer activity. Cells are grown in 96 well plates and exposed to the test compound for 48 hours. Compounds are tested at a single concentration, which is 10^-5 M for most compounds. The reported endpoint is percent growth (GI% or GIPRCNT), where numbers from 0 - 100% represent growth inhibition, and numbers from -100% - 0 represent cell death. For example, a value of 40 represents 60% growth inhibition. A value of 0 means no net growth occurred over the course of the experiment. A value of -40 indicates 40% of cells at the beginning of the experiment died by the end of the experiment. A value of -100 means all cells are dead at the end of the experiment.
NCI-60 Human Tumor Cell Lines Screen was performed using the standard one-dose NCI protocol, which is described in more detail at https://dtp.cancer.gov/discovery_development/nci-60/default.htm.
Compounds with GIPRCNT values below 10 were considered active. Activity score was based on GIPRCNT using the following formula: […]
Score is 0 for GIPRCNT values of 100 or above, 50 for GIPRCNT values of 0, and 100 for GIPRCNT values of -100.

**Q.** For `CC(c1ccccc1)N1C(=O)CSC1=S` (stereo not given), which growth is on record?
**A.** Its growth is 16.1%.

**Q.** For `Cc1cc2c3ccc(C)[n+](C)c3ccc2n1C`, which growth is on record?
**A.** Its growth is 43.9%.

**Q.** Which growth does the source give for `CC(C)NC(=O)OCc1c(COC(=O)NC(C)C)c(-c2ccc(Cl)cc2)n2c1CCC2` here?
**A.** The growth was 30.5%.

**Q.** With `CCNC(=O)Oc1ccc[nH]c1=O` as the molecule, how does the growth read?
**A.** Its growth is 99.1%.

**Q.** For `CN(C)c1ccc2nc3ccc(=[N+](C)C)cc-3oc2c1`, which growth is on record?
**A.** Its growth is 12.2%.

**Q.** With `CC(C)N1CC(=O)N2CSCC2C1=O` (stereo not given) as the molecule, how does the growth read?
**A.** Its growth is 98.9%.

**Q.** Which growth does the source give for `COc1ccc(C2CC(c3ccccc3)=Nc3ccccc3S2)cc1` (stereo not given) here?
**A.** Its growth is 95%.

**Q.** `ClCC(Cl)C1CCC(Cl)C(Cl)C1` (stereo not given) was tested. Which growth did it give?
**A.** The growth was 95.9%.

**Q.** For `O=C(OCC1CCCO1)c1ccc([N+](=O)[O-])cc1` (stereo not given), which growth is on record?
**A.** Its growth is 104%.

**Q.** For `COC1=C(OC)C(=O)C(SC/C=C(\C)CCCC(C)CCCC(C)CCCC(C)C)=CC1=O` (stereo not given), which growth is on record?
**A.** Its growth is 17.2%.

**Q.** How did the growth turn out when `CCCCCCCCNC(=O)C(C)C` was run?
**A.** Its growth is 98%.

**Q.** How did the growth turn out when `Cc1cc(C(=O)c2ccccc2)cc(C)c1O` was run?
**A.** The growth was 92.1%.

**Q.** Which growth does the source give for `COC(=O)c1ccccc1C(=O)c1c(C)cc(C)cc1C` here?
**A.** Its growth is 102%.

**Q.** `CC(=O)NC(O)C(Cl)Cl` (stereo not given) was tested. Which growth did it give?
**A.** Its growth is 87.8%.

**Q.** Which growth does the source give for `O=C(Nc1ccc([N+](=O)[O-])cc1)C(=O)Nc1ccc([N+](=O)[O-])cc1` here?
**A.** The growth was 94.9%.

**Q.** For `CCN(C(=O)Nc1ccccc1Cl)c1ccccc1`, which growth is on record?
**A.** Its growth is 96.5%.

**Q.** How did the growth turn out when `Clc1cccc(Cl)c1C1CSc2ccccc2N=C1c1ccccc1` (stereo not given) was run?
**A.** Its growth is -4.86% (active).

**Q.** With `COC1OC(COC(C)=O)C(OC(C)=O)C(OC(C)=O)C1OC(C)=O` (stereo not given) as the molecule, how does the growth read?
**A.** The growth was 98.5%.

**Q.** `COC(c1ccc2c(c1)OCO2)C(C)Br` (stereo not given) was tested. Which growth did it give?
**A.** Its growth is 92.3%.

**Q.** Which growth does the source give for `COc1cc2c(c(OC)c1OC)-c1ccc(SC)c(=O)cc1[C@@H](NC1OC(CO)C(O)C(O)C1O)CC2` (stereo not given in full) here?
**A.** The growth was 22.3%.

**Q.** With `C[C@H](CCC[C@H](C)OS(=O)(=O)c1ccccc1)OS(=O)(=O)c1ccccc1` as the molecule, how does the growth read?
**A.** Its growth is 101%.

**Q.** With `CCOc1ccc(C(=O)O)cc1` as the molecule, how does the growth read?
**A.** Its growth is 98.7%.

**Q.** `Oc1cc2ccccc2c(-c2c(O)c(O)cc3ccccc23)c1O` was tested. Which growth did it give?
**A.** The growth was 14.5%.

**Q.** How did the growth turn out when `CC(C)Sc1ncnc2nc[nH]c12` was run?
**A.** Its growth is 100%.

**Q.** How did the growth turn out when `CC(O)C(F)(F)C(F)(F)C(F)(F)F` (stereo not given) was run?
**A.** The growth was 107%.

**Q.** Which growth does the source give for `CC(=O)c1cccc(N(C)S(=O)(=O)c2ccc(C)cc2)c1` here?
**A.** The growth was 82.3%.

**Q.** How did the growth turn out when `Cc1[nH]c(=S)[nH]c(=O)c1C` was run?
**A.** The growth was 104%.

**Q.** Which growth does the source give for `N#CC1(O)CCCCC1` here?
**A.** Its growth is 91.7%.

**Q.** With `Cc1ccc(C)c(CCO)c1` as the molecule, how does the growth read?
**A.** The growth was 100%.

**Q.** `Cc1cc(CC(=O)NCCO)n(CCO)c(=O)c1` was tested. Which growth did it give?
**A.** Its growth is 98.8%.

**Q.** For `Nc1ccc2c(c1)Cc1cc(N)c(N)cc1-2`, which growth is on record?
**A.** The growth was 97%.

**Q.** How did the growth turn out when `COc1cc(-c2ccc(NC(=O)CC(C)=O)c(OC)c2)ccc1NC(=O)CC(C)=O` was run?
**A.** Its growth is 96.7%.

**Q.** For `Nc1ccc2ccccc2c1-c1c(N)ccc2ccccc12`, which growth is on record?
**A.** Its growth is 36.8%.

**Q.** Which growth does the source give for `CC(=O)OCC1OC(n2cnc3c(=S)nc(N)[nH]c32)C(OC(C)=O)C1OC(C)=O` (stereo not given) here?
**A.** The growth was 19.7%.

**Q.** With `CCOC(=O)/C(O)=C(\C=N\C(=S)Nc1ccc(Cl)c(Cl)c1)C(=O)OCC` as the molecule, how does the growth read?
**A.** Its growth is 92.9%.

**Q.** How did the growth turn out when `CN(C)Cc1ccccn1` was run?
**A.** Its growth is 96.3%.

**Q.** `O=C(O)CCCCCNC(=O)OCc1ccccc1` was tested. Which growth did it give?
**A.** The growth was 104%.

**Q.** With `NC(=O)c1cc2c3ccccc3ccn2c1-c1ccccc1` as the molecule, how does the growth read?
**A.** The growth was 20%.

**Q.** For `COC(=O)C1=C(C)C(=O)CC1`, which growth is on record?
**A.** Its growth is 118%.

**Q.** For `NC(CO)(CO)c1ccccc1`, which growth is on record?
**A.** The growth was 101%.
